Records with an inconclusive call do not appear. Entries that show only a call come without a potency. Active and inactive are the calls of the source. The call rests on the fitted dose curve; in most records, active means well fitted cell-killing curve with a large enough effect; inconclusive means small, poorly fitted or top-dose-only effect; inactive means flat fitted curve, though single readings scatter.
Potency means the concentration at half of the fitted maximal effect.

The test can be described thus: qHTS of pediatric cancer cell lines to identify multiple opportunities for drug repurposing: Primary screen for Rh18 cells (AID 1347102). Further: nearly all actives have a fitted effect of over 65% in size. The settings on record: Rh18 rhabdomyosarcoma viability, CellTiter-Glo luminescence, 48 h; series mostly up to 46 µM. The method, boiled down:
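Cells (500-1,000/well) in growth media were settled 5 h at 37 degrees C, then given compounds for 48 h. Viability was read as CellTiter-Glo luminescence. Primary runs used MIPE at 11 points (0.78 nM-46 µM) and NPC at 8 points (0.59 nM-46 µM); follow-ups used 11 points.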
In general terms: In qHTS, concentration-response curves come from the screen itself.
Regarding `CC(C)=CCNc1ncnc2c1ncn2[C@@H]1O[C@H](CO)[C@@H](O)[C@H]1O`, the Potency is 2.66 µM (active). To `COc1cc2c(cc1OC)CN(C(=O)[C@H](C)N[C@@H](CCc1ccccc1)C(=O)O)[C@H](C(=O)O)C2` belongs “inactive”.

With `O=C(O)[C@@H](O)[C@H](O)[C@H](O)[C@@H](O)C(=O)O`, the Potency entry was “inactive”. As to `CC(=O)OCC(=O)Nc1cc(C#N)cc(NC(=O)COC(C)=O)c1Cl`, the Potency result was “inactive”.

`O=C(Nc1ccc(S(=O)(=O)N2CCOCC2)cc1)c1cc(Cl)ccc1NS(=O)(=O)c1ccc(Cl)s1`: the Potency result was “inactive”. The value for `CC1(C)S[C@@H]2[C@H](NC(=O)C(c3ccccc3)S(=O)(=O)O)C(=O)N2[C@H]1C(=O)O` (stereo partly specified) was “inactive”; that for `CCc1cc2cc(OC)c(OC)cc2c(Cc2ccccc2)n1` was “inactive”; that for `CC(=O)Nc1ccc(S(=O)(=O)Nc2cc(C)on2)cc1` was “inactive”.

`CCNC(=O)NCCCOc1cccc(CN2CCCCC2)c1`: the Potency result is “inactive”. To `O=c1[nH]c2ccccc2c(=O)n1CCCl` belongs “inactive”; to `CCCCCC1Nc2cc(C(F)(F)F)c(S(N)(=O)=O)cc2S(=O)(=O)N1` (stereo unspecified), “inactive”. Turning to `CC(C)C(=O)Nc1cccc(C(F)(F)F)c1`, the Potency entry was “inactive”.

As for `OC1(c2ccc(Cl)cc2)CCNCC1`, the Potency entry is “inactive”. The value for `Cc1cccc(C)c1NC(=O)c1ccc(N)cc1` was “inactive”. As for `CCOc1c(N2CCOCC2)cnn(C)c1=O`, the Potency entry is “inactive”. Consider `CCOc1ncc(F)c(=O)[nH]1`, for which the Potency entry is “inactive”. For `O=C(OCC(COC(=O)c1cccnc1)(COC(=O)c1cccnc1)COC(=O)c1cccnc1)c1cccnc1`, the Potency result is “inactive”. As for `C=CC[N+]1([C@H]2C[C@H]3[C@@H]4CC[C@H]5C[C@H](OC(C)=O)[C@@H](N6CCCCC6)C[C@]5(C)[C@H]4CC[C@]3(C)[C@H]2OC(=O)CC)CCCCC1`, the Potency entry is “inactive”. For the molecule `OC1(c2ccc(Cl)c(C(F)(F)F)c2)CCN(CCCC(c2ccc(F)cc2)c2ccc(F)cc2)CC1`, the Potency was 23.7 µM (active). Regarding `COC(=O)/C=C(/C)N`, the Potency result is “inactive”. As to `Nc1nc2ccccc2n1Cc1ccc(F)cc1`, the Potency entry was “inactive”. To `OCc1c[nH]c2ccccc12` belongs “inactive”; to `CCC(=O)O[C@]1(C(=O)COC)[C@@H](C)C[C@H]2[C@@H]3CCC4=CC(=O)C=C[C@]4(C)C3(F)[C@@H](O)C[C@@]21C` (stereo partly specified), “inactive”; to `CN(C)C(=O)CNC(=O)Cc1ccccc1`, “inactive”. With `CCCCNc1ccc(C(=O)OCCN(CC)CC)cc1`, the Potency entry is “inactive”. As to `O=C1CCCc2c(O)cccc21`, the Potency result is “inactive”.

Take `CC(Oc1c(Cl)cccc1Cl)C1=NCCN1` (stereo unspecified): the Potency entry was “inactive”.

For the molecule `CC(C)(C)C(O)/C=C/c1ccc2c(c1)OCO2` (stereo unspecified), the Potency result is “inactive”. `COC(=O)c1cc(S(N)(=O)=O)ccc1OC`: the Potency entry is “inactive”.

On to `Nc1ccc([N+](=O)[O-])c(C(F)(F)F)c1`, for which the Potency entry is “inactive”. To `C/C=C(/C(=C/C)c1ccc(OC(C)=O)cc1)c1ccc(OC(C)=O)cc1` belongs “inactive”.

(Values after PubChem BioAssay (NCATS).)
